Source: PubChem BioAssay AID1578 (Sanford-Burnham Center for Chemical Genomics, 2009)
Out of some 290,000 compounds screened, about 3,000 (1%) were called active. For the sample, actives were picked, then their nearest neighbours and some compounds at random. Values without a mark were called inactive. No stated cut-off is given here; in the data, active means inhibition mostly above about 36% (no sharp cut-off); inactive means mostly below about 34%.

assay: inhibition of NOD1-driven NF-kB reporter – cell-based, luminescence, uHTS, primary screen (AID 1578); settings: NOD1-driven NF-kB luciferase reporter cells, at 4 µM, hits give high values;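 further: HEK-293T reporter cells stimulated with the NOD1 agonist gamma-tri-DAP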

SMILES	inhibition
COc1cc(CNc2ccc(C(=O)O)cc2)cc(Br)c1OCC(=O)NC(C)(C)C	-27.4%
O=c1nc(SCc2cccc(C(F)(F)F)c2)nc2ccccn12	-17.7%
Cc1cc2c(c(=O)n1Cc1cccnc1)C(c1cccs1)C(C#N)=C(N)O2 (stereo not given)	7%
N#C/C(=C(/O)c1ccc(Cl)cc1)c1nc2ccccc2[nH]1	3.5%
CCOc1ccc(C(=O)NCC(=O)OCC(=O)N2C(C)CCCC2C)cc1 (stereo not given)	-9.2%
COc1ccc2nc(-n3c(O)c(C4=c5ccccc5=NC4=O)[nH]c3=S)sc2c1	93% (active)
COc1ccccc1Nc1nc(N)nc(CN2CCCCC2)n1	-0.3%
O=C1C=C(c2ccccc2)C[C@H](c2cccs2)[C@H]1n1cnc([N+](=O)[O-])c1	-24.8%
C=CCOc1ccc(C(=O)/C=C2/C(=O)Nc3ccccc32)cc1	1.1%
CCC(=O)Nc1nc2ccccc2n1CCN(CC)CC	-9.6%
COc1ccc(/C=C2\CCC(C3CCCC3)C2=O)cc1Cn1nc(C)cc1C (stereo not given)	26.4%
COc1ccc(S(=O)(=O)Cc2ccc(C(=O)NCc3ccc(C)cc3)o2)cc1	-23.8%
CCOc1cc(/C=N/NC(=O)CSc2cccc3cccnc23)ccc1O	-32.2%
CCCCS(=O)(=O)N1CCN(S(=O)(=O)c2ccc(Cl)s2)CC1	-11%
Cc1cc(/C=N/N2CCN(C)CC2)c(C)n1-c1ccc(Cl)cc1	-8.4%
O=C(N/N=C/c1ccc(N2CCOCC2)cc1)c1ccccn1	0%
COc1cccc(=O)c2c(C)n(-c3ccc(C(=O)O)cc3)c(C)c12	58.9% (active)
CC(=O)c1ccc(S(=O)c2ccccc2)cc1 (stereo not given)	-22.4%
N#Cc1ccc(-n2c(-c3ccccc3)nnc2-c2ccccc2)cc1C#N	42.1% (active)
CCOC(=O)NC(=O)/C(N=Nc1cc(C)cc(C)c1)=C(\C)O	-20.5%
Cc1cc(/C=C2\SC(=S)N(Cc3ccco3)C2=O)c(C)n1-c1cccnc1	8.2%
O=C(COC(=O)c1ccc(Cl)c([N+](=O)[O-])c1)NC1CCCC1	3.2%
Nc1ncnc(NCc2ccccc2)c1[N+](=O)[O-]	37.6%
CCC(=O)Nc1ccc(Cl)c(NC(=O)c2ccccc2OC)c1	57.1% (active)
Cc1[nH]c2ccccc2c1C(=O)C(=O)N(C)C1CCCCC1	-23.5%

SMILES	inhibition
COc1ccc(C(c2nnnn2C(C)C)N2CCN(C(=O)c3ccco3)CC2)cc1 (stereo not given)	10.7%
O=C(C[N+]1(CC#Cc2ccccc2)CCCCC1)c1ccccc1	47.4% (active)
O=S(=O)(c1ccccc1)N1CCC2(CC1)OCCO2	-41.5%
CC1CC(C)(C)Nc2ccc(OC(=O)c3ccco3)cc21 (stereo not given)	44.8%
COc1cc2ncnc(NCc3ccco3)c2cc1OC	-1.4%
Cc1cc(C(=O)CSc2nnc(-c3ccccc3F)o2)c(C)n1Cc1cccs1	58.1% (active)
Cc1ccc(S(=O)(=O)N2CCCCC2C(=O)N(C)c2ccccc2)cc1 (stereo not given)	-15.4%
Cc1cc(C)nc(NC(=O)Cc2ccc([N+](=O)[O-])cc2)c1	-15.5%
Cc1cccc(N2CCN(C(=O)CCCn3c(=S)[nH]c4cc5c(cc4c3=O)OCO5)CC2)c1C	2.8%
N=C1/C(=C/c2cccs2)C(=O)N=C2SN=C(SCc3ccccc3)N12	80.4% (active)
Clc1ncccc1-c1nnn(-c2ccccc2Br)n1	-23.5%
COc1cccc(/C=N/Nc2ncnc(N)c2[N+](=O)[O-])c1OC	53.3%
N#C/C(=C(/O)CCl)c1nc(-c2ccccc2)cs1	-4.2%
CC1CCc2cc(F)ccc2N1C(=O)CCC(=O)O (stereo not given)	-29.7%
Cc1ccc(Sc2nnc(Cc3ccccc3)c3ccccc23)cc1	70% (active)
CCOC(=O)c1ccccc1NC(=O)c1cn(-c2ccc(OC)cc2)c(=O)c2ccccc12	73.4% (active)
O=C(Nc1ccc(O)cc1)/C(=C\C=C\c1ccccc1)NC(=O)c1ccccc1	-13.3%
CCN(CC)C(=O)C[n+]1cccc(/C=N/O)c1	-12.8%
Cc1ccc2[nH]c3c(c2c1)CCCC3NC(=O)CCl (stereo not given)	70% (active)
Cc1ccc(CNC(=O)CCS(=O)(=O)Cc2ccc(C)cc2)cc1	15.8%
Cc1cc(C(=O)NCC2COc3ccccc3O2)c2ccccc2n1 (stereo not given)	-14.4%
Cc1ccc2oc(-c3ccc(NC(=O)c4cccnc4)cc3)nc2c1	-27.5%
CCc1ccc(CNC(=O)CCS(=O)(=O)Cc2ccccc2F)cc1	3.9%
CCCn1c(=S)[nH]c2ccccc2c1=O	-14.5%
Oc1ccc(/C=C/c2ccc3ccccc3n2)cc1	50.2% (active)

SMILES	inhibition
Cc1nnn(C23C[C@@H]4C[C@@H](CC(C(=O)N5CCN(c6ccccc6)CC5)(C4)C2)C3)n1	-7%
COc1ccc(/C=C2\N=C(SC)N(C)C2=O)cc1	3.7%
Cc1cc(NS(=O)(=O)c2ccc(NC(=O)C(C)Oc3ccc(Cl)cc3)cc2)no1 (stereo not given)	6.9%
O=C(CSc1nnnn1-c1ccccc1)Nc1ccc(Cl)cc1	18.8%
Cc1ccc(C(=O)OCC(=O)c2c(N)n(C)c(=O)n(C)c2=O)cc1S(=O)(=O)N1CCCCC1	-7.4%
O=C(O)c1ccc(Sc2nnnn2-c2ccccc2)c([N+](=O)[O-])c1	-15.3%
Cc1cc(C2=NNC(=NC3CC3)SC2)c(C)n1Cc1ccco1	90.4% (active)
CCOC(=O)CNC(=O)Cc1ccc(Cl)cc1	-9.2%
O=c1c(=Nc2ccccc2O)c(=O)c2ccccc12	-41.2%
COc1ccc(S(=O)(=O)Nc2nc3ccccc3nc2Nc2ccc3c(c2)OCO3)cc1	7%
CCOC(=O)c1cccc(NC(=O)/C=C/c2ccc3c(c2)OCO3)c1	98% (active)
O=C(CCc1ccccc1Cl)Nc1cccc(S(=O)(=O)N2CCCC2)c1	-16.3%
O=c1c2[nH]c3ccc(F)cc3c2ncn1CCN1CCOCC1	-10.5%
O=C1c2[nH]nc(-c3ccccc3O)c2C(c2ccccc2)N1Cc1ccco1 (stereo not given)	-0.4%
Cc1ccc(NC(=O)CN(C)C(=O)Cc2c(Cl)cccc2Cl)cc1	-9.1%
O=C(O)CCCCCN1C(=O)C2CCCCC2C1=O (stereo not given)	-26.7%
Cn1cc(Br)c(C(=O)N/N=C/c2cccc(OC3CSC3)c2)n1	0.1%
COc1ccc(N2C(=O)CC(Sc3nc4c(cc3C#N)CCC4)C2=O)cc1 (stereo not given)	-26.6%
Cc1ccc(-c2nc(NCc3ccco3)n(S(C)(=O)=O)n2)cc1	-21.9%
COCc1cc(C)nc(N2CCCCC2)c1C#N	-7.1%
COc1ccc(S(=O)(=O)N(C)C)cc1NC(=O)COC(=O)CC1CCCC1	41.4% (active)
CO/N=C/c1ccc(Sc2ccc(C)cc2)c([N+](=O)[O-])c1	7.3%
CCNc1nc(NC(C)C)nc(Oc2ccc(/C=N/O)cc2)n1	-10.5%
CCN1CCN(Cc2ccc(NC(=O)c3ccc(C)c(NC(=O)c4ccc5n[nH]nc5c4)c3)cc2C(F)(F)F)CC1	-1.3%
O=C(CSCc1ccccc1)Nc1ccc(F)cc1F	7.2%

SMILES	inhibition
CCCCCC1=NN2C(=O)CC(=O)N=C2S1	11.6%
N#CC1=C(N)Oc2ccc3ccc(O)cc3c2C1c1cccnc1 (stereo not given)	-18.7%
c1ccc(COn2nnc3ccccc32)c(COn2nnc3ccccc32)c1	-7.5%
COc1ccc(N(C(C)C(=O)N/N=C/c2ccc(OC(C)C)cc2)S(C)(=O)=O)cc1 (stereo not given)	14.7%
Fc1ccccc1Sc1ccccc1CNC1=NCCN1	64.4% (active)
N#C/C(=C\c1cc([N+](=O)[O-])ccc1Cl)C(N)=O	-44.7%
Cc1ccccc1OCC(=O)N/N=C/c1ccc(N2CCOCC2)o1	-23.5%
O=C(Cn1c(=O)oc2cc(S(=O)(=O)N3CCCC3)ccc21)Nc1cccc(C(F)(F)F)c1	58% (active)
Nc1ccccc1Nc1cc(-c2ccccc2)[nH]n1	48.4% (active)
CCN1C(=O)/C(=C/N(C(C)=O)c2ccccc2)N(c2ccccc2)C1=S	11.4%
CN(C(=O)COC(=O)c1cc(S(=O)(=O)N2CCCCC2)ccc1N1CCOCC1)C1CCS(=O)(=O)C1 (stereo not given)	-0.1%
Cc1ccc2c3c(cccc13)-c1ccccc1C2=O	-32.2%
CCN(Cc1ccccc1)S(=O)(=O)c1ccc(OC)cc1	14.2%
CCC1=C/C(=C/c2sc3ccccc3[n+]2CC)CC(C)(C)C1	-7.6%
Cc1ccc(C(=O)NS(=O)(=O)c2ccccc2)cc1	-46.6%
CN(C)S(=O)(=O)c1cccc(NC(=O)c2cc3ccccc3o2)c1	-40.6%
Cc1noc(C)c1S(=O)(=O)N1CCCC(C(=O)c2cccc(OC(C)C)c2)C1 (stereo not given)	4.9%
CC(C)(C)OC(=O)Nc1ncnc2c1ncn2C1OC(CO)C2OC(C)(C)OC21 (stereo not given)	1.4%
Cc1ccc(/C=C2\C(=O)Nc3ccccc32)o1	-9.5%
COc1cccc(CN(Cc2ccco2)C(c2ccc(F)cc2)c2nnnn2C(C)(C)C)c1 (stereo not given)	50.8% (active)
Cc1ccc(COc2ccc(-c3nnco3)cc2)cc1	-12.2%
Cc1cc(C)cc(-n2ncc3c2CCCC3NC(=O)C2(C(N)=O)CC2)c1 (stereo not given)	-11.6%
O=C(NNC1=C(C(=O)C(F)(F)F)CCC1)c1cccc(Cl)c1	83% (active)
CCOC(=O)c1ccccc1NC(=O)c1c(F)c(F)c(F)c(F)c1F	-18.5%
CC(=O)Nc1ccc(NC(=O)CCOc2cc(C)ccc2C)cc1	46.4%
